The results in this text go back to PubChem BioAssay.

For some assays here: Results with a measured potency or affinity are listed apart. The source made the active and inactive calls. Unless noted, the limit is not given here; nearly all actives have IC50 up to about 0.98 µM.

Tested on in one experiment: not listed separately
Kind of experiment: inhibition of 3D7 malaria parasite growth – strain 3D7 (AID 2306; call rule not given here;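 also: 0% = DMSO wells and 100% = chloroquine plus artemisinin control wells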). Particulars: P. falciparum 3D7 erythrocytic growth, LDH absorbance, 72 h; at 2 µM; hits give high values.
For the compound `O=C(Nc1cccc(OC2CCN(Cc3ccccc3)CC2)c1)Nc1cccc([N+](=O)[O-])c1`, the growth inhibition is 101% (active).
As to `CCCNCc1ccc(-c2ccc(CN(Cc3cnc(C)cn3)C(=O)/C=C/c3ccccc3C)cc2)nc1`, the growth inhibition was 95% (active).
For `COc1ccc(CN2CCCC(OC(c3ccc(F)cc3)c3ccc(F)cc3)C2)c(O)c1` (stereo not given), the growth inhibition is 100% (active).
On the same count and under the same terms, then `Cc1cc(N[C@@H](Cc2ccccc2)C(=O)NC2CCCC2)nc(NCC2CCCCC2)n1`, with 101% (active).
For the compound `N=C(N)c1ccc(Oc2ccc(C(=N)N)cc2)cc1`, the growth inhibition is 92% (active).
On the same count and under the same terms, as for `COc1cccc2c(NCc3ccccc3)nc(NCCCN3CCCCC3C)nc12` (stereo not given), the figure is 90% (active).
`CCNc1cc(C(=O)N[C@@H](Cc2ccccc2)[C@H](O)CNCc2cc(OC)cc(OC)c2)cc(N2CCCC2=O)c1`: the growth inhibition is 100% (active).
As to `CS(=O)(=O)c1ccc(-c2nc(NCC3CCCCC3)cc(C(F)(F)F)n2)cc1`, the growth inhibition is 83% (active).
Regarding `CC(=NN=C(N)N)C(=O)Nc1ccc(Cl)c(Cl)c1`, the growth inhibition is 101% (active).
On to `Cc1[nH]c2ccc(O)cc2c1C1CCN(CCCCCNC(=O)/C=C/c2ccc(Cl)c(Cl)c2)CC1`, for which the growth inhibition was 101% (active).
Take `O=C(Nc1ccccc1Cl)N(Cc1cc(Cl)cc(Cl)c1)CC(O)COc1ccc(Cl)c(F)c1` (stereo not given): the growth inhibition is 93% (active).
On to `CO/C(=C\C=C\c1cc2cc(Cl)c(Cl)cc2[nH]1)C(=O)NCCCNC12CC3CC(CC(C3)C1)C2`, for which the growth inhibition is 99% (active).
For the compound `COc1ccc2[nH]c(C(=O)Nc3cccc(-c4ccc(CN(C)C)cc4)c3)cc2c1`, the growth inhibition was 100% (active).
On to `Brc1cc(Br)c2c(c1)C(NCCCNC1CCNc3c(Br)cc(Br)cc31)CCN2` (stereo not given), for which the growth inhibition is 98% (active).
As for `CC(C)Nc1nc(NCCc2cnc[nH]2)nc(NCc2ccc(Cl)c(Cl)c2)n1`, the growth inhibition was 88% (active).
On the same count and under the same terms, as for `COC(=O)Nc1nc2cc3c(cc2s1)OCCO3`, the figure is 99% (active); as for `C[C@@H](CC1CCCCC1)OC(=O)N[C@H]1CCN(C#N)C1`, 95% (active).
As for `Cc1cc(NC(=O)Nc2cccc(Cl)c2Cl)c2ccccc2n1`, the growth inhibition is 96% (active).
The same measure, in the same setting: as for `CC(CN(C)C)C(=O)Nc1cccc(-c2ccc(-c3nc4ccccc4[nH]3)cc2)c1` (stereo not given), the figure is 98% (active).
For `O=S(=O)(NCCN1CCCC1)c1ccc(-c2cccc(CNC3Cc4ccccc4C3)c2)cc1F`, the growth inhibition is 98% (active).
On the same count and under the same terms, as for `O=C(Nc1ccc2c(c1)CCC2)c1cnc(N2CCN(c3ccncc3)CC2)c(Cl)c1`, the figure is 100% (active).
As for `O=C(NCC1CCC1)c1cnc(Nc2cccc(Cl)c2)nc1N1CCC1`, the growth inhibition was 98% (active).
As for `COc1cc2ncnc(Nc3ccc4nc(-c5ccccc5)[nH]c4c3)c2cc1OC`, the growth inhibition is 92% (active).
For the compound `O=C(/C=C/c1ccc(Cl)c(Cl)c1)NCCCCCCN1CCN(C(=O)Nc2ccc(Cl)c(C(F)(F)F)c2)CC1`, the growth inhibition was 99% (active).
Take `CCCCCn1c(Sc2ccc(C#N)c([N+](=O)[O-])c2)nnc1-c1cccc(Cl)c1`: the growth inhibition was 95% (active).
Consider `OC(c1cc(C(F)(F)F)nc2c(F)cccc12)C1CCCCN1` (stereo not given), for which the growth inhibition was 98% (active).
The same measure, in the same setting: then `O=C(NCCCCN1CCN(c2cccc3ccccc23)CC1)c1ccc(NC(=O)c2ccc(Cl)cc2)cc1`, with 101% (active); and `Cc1[nH]c(C)c(-c2ccc(-c3ccc(F)cc3)nc2)c(=O)c1Br`, with 97% (active).
The same measure, in the same setting: as for `CCN(CC)c1ccccc1CNC(=O)c1cc(Cl)c(N)cc1OC`, the figure is 97% (active).
With `O=C(Nc1cccc(C(F)(F)F)c1)Nc1ccc(Cl)c(C(F)(F)F)c1`, the growth inhibition is 99% (active).
Same read-out and setting: as for `Cc1cc(F)ccc1-c1nc(NCCCN2CCCC2=O)nc2c1ccc(=O)n2-c1c(F)cccc1F`, the figure is 88% (active); as for `COc1ccc(N2CCN(CCCC/C=C/c3ccc(NC(=O)c4cc(Cl)cc(Cl)c4)cc3)CC2)c(OC)c1`, 99% (active).
In the case of `Nc1cccc(CNCc2ccc(-c3cccc(-c4nc5ccc(C(F)(F)F)cc5[nH]4)c3)cc2)c1`, the growth inhibition is 100% (active).
`CNCc1ccc2nc(-c3coc(Cc4cc(Cl)ccc4OCC(C)C)n3)[nH]c2c1`: the growth inhibition was 101% (active).
With `COc1ccc(-c2ccc(CNCc3ccccc3)cc2)cc1S(=O)(=O)NCCN1CCCC1`, the growth inhibition was 102% (active).
Regarding `O=C(Nc1cccc(CN2CCCN(Cc3ccc(O)cc3)CC2)c1)c1cccc(F)c1`, the growth inhibition was 92% (active).
In the case of `CCOc1cc(C(=O)NCCN2CCCCC2)ccc1-c1nc2ccc(Cl)cc2[nH]1`, the growth inhibition was 99% (active).
Still for that read-out and setting: as for `CCCCSc1nc2c(c(=O)n1Cc1ccco1)C1(CCCCC1)Cc1ccccc1-2`, the figure is 96% (active); as for `CS(=O)(=O)N(c1ccccc1)c1cc(C(=O)N[C@@H](Cc2ccccc2)[C@H](O)CNC2CCCCC2)cc(N2CCCC2=O)c1`, 100% (active); as for `COc1ccc2ncc(F)c(CCN3C[C@@H]4CCC[C@]4(CNCc4ccc5c(n4)NC(=O)CS5)C3)c2n1`, 87% (active).

The target in another experiment is Calcium-dependent protein kinase 1 (Plasmodium falciparum (isolate 3D7)) (UniProt P62344). The experiment is described as follows: PfCDPK1 kinase inhibitors, biochemical, TCAMS library (AID 1159585).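 Also: inhibitors leave more ATP so luminescence rises with inhibition.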 Particulars: recombinant PfCDPK1, Kinase-Glo ATP depletion luminescence. On the technique in general: In Kinase-Glo more light means more ATP remaining.
Chain of Calcium-dependent protein kinase 1 (Plasmodium falciparum (isolate 3D7)) (P62344 whole entry, looked up): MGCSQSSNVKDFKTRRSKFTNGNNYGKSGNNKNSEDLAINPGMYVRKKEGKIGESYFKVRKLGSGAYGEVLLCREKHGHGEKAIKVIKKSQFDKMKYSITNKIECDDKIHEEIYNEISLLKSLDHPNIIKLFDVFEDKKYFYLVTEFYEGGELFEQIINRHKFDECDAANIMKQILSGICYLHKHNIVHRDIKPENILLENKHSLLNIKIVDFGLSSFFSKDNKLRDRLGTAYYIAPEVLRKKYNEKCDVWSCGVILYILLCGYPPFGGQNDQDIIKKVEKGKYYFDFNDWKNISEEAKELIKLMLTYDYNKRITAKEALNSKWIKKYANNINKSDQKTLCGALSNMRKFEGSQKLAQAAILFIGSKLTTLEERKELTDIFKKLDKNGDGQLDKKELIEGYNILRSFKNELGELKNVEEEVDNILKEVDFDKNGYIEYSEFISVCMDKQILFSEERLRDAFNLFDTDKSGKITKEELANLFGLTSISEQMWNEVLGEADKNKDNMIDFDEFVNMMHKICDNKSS
For the compound `O=C(Nc1cccc(OC2CCN(Cc3ccccc3)CC2)c1)Nc1cccc([N+](=O)[O-])c1`, the outcome was inactive.
Still for that read-out and setting: then `CCCNCc1ccc(-c2ccc(CN(Cc3cnc(C)cn3)C(=O)/C=C/c3ccccc3C)cc2)nc1`, with “inactive”.
As to `COc1ccc(CN2CCCC(OC(c3ccc(F)cc3)c3ccc(F)cc3)C2)c(O)c1` (stereo not given), the outcome was inactive.
Regarding `Cc1cc(N[C@@H](Cc2ccccc2)C(=O)NC2CCCC2)nc(NCC2CCCCC2)n1`, the result was inactive.
On the same count and under the same terms, then `N=C(N)c1ccc(Oc2ccc(C(=N)N)cc2)cc1`, with “inactive”.
For the compound `COc1cccc2c(NCc3ccccc3)nc(NCCCN3CCCCC3C)nc12` (stereo not given), the outcome was inactive.
Take `CCNc1cc(C(=O)N[C@@H](Cc2ccccc2)[C@H](O)CNCc2cc(OC)cc(OC)c2)cc(N2CCCC2=O)c1`: the outcome was inactive.
On the same count and under the same terms, as for `CS(=O)(=O)c1ccc(-c2nc(NCC3CCCCC3)cc(C(F)(F)F)n2)cc1`, the entry is “inactive”; as for `CC(=NN=C(N)N)C(=O)Nc1ccc(Cl)c(Cl)c1`, “inactive”; as for `Cc1[nH]c2ccc(O)cc2c1C1CCN(CCCCCNC(=O)/C=C/c2ccc(Cl)c(Cl)c2)CC1`, “inactive”.
On the same count and under the same terms, as for `O=C(Nc1ccccc1Cl)N(Cc1cc(Cl)cc(Cl)c1)CC(O)COc1ccc(Cl)c(F)c1` (stereo not given), the entry is “inactive”; as for `CO/C(=C\C=C\c1cc2cc(Cl)c(Cl)cc2[nH]1)C(=O)NCCCNC12CC3CC(CC(C3)C1)C2`, “inactive”; as for `COc1ccc2[nH]c(C(=O)Nc3cccc(-c4ccc(CN(C)C)cc4)c3)cc2c1`, “inactive”.
On to `Brc1cc(Br)c2c(c1)C(NCCCNC1CCNc3c(Br)cc(Br)cc31)CCN2` (stereo not given), for which the result was inactive.
As to `CC(C)Nc1nc(NCCc2cnc[nH]2)nc(NCc2ccc(Cl)c(Cl)c2)n1`, the result was inactive.
The same measure, in the same setting: then `COC(=O)Nc1nc2cc3c(cc2s1)OCCO3`, with “inactive”; and `C[C@@H](CC1CCCCC1)OC(=O)N[C@H]1CCN(C#N)C1`, with “inactive”.
In the case of `Cc1cc(NC(=O)Nc2cccc(Cl)c2Cl)c2ccccc2n1`, the result was inactive.
On the same count and under the same terms, then `CC(CN(C)C)C(=O)Nc1cccc(-c2ccc(-c3nc4ccccc4[nH]3)cc2)c1` (stereo not given), with “inactive”; and `O=S(=O)(NCCN1CCCC1)c1ccc(-c2cccc(CNC3Cc4ccccc4C3)c2)cc1F`, with “inactive”.
Turning to `O=C(Nc1ccc2c(c1)CCC2)c1cnc(N2CCN(c3ccncc3)CC2)c(Cl)c1`, the outcome was inactive.
As for `O=C(NCC1CCC1)c1cnc(Nc2cccc(Cl)c2)nc1N1CCC1`, the result was inactive.
On to `COc1cc2ncnc(Nc3ccc4nc(-c5ccccc5)[nH]c4c3)c2cc1OC`, for which the outcome was inactive.
Same read-out and setting: as for `O=C(/C=C/c1ccc(Cl)c(Cl)c1)NCCCCCCN1CCN(C(=O)Nc2ccc(Cl)c(C(F)(F)F)c2)CC1`, the entry is “inactive”.
Still for that read-out and setting: then `CCCCCn1c(Sc2ccc(C#N)c([N+](=O)[O-])c2)nnc1-c1cccc(Cl)c1`, with “inactive”; and `OC(c1cc(C(F)(F)F)nc2c(F)cccc12)C1CCCCN1` (stereo not given), with “inactive”.
The same measure, in the same setting: then `O=C(NCCCCN1CCN(c2cccc3ccccc23)CC1)c1ccc(NC(=O)c2ccc(Cl)cc2)cc1`, with “inactive”; and `Cc1[nH]c(C)c(-c2ccc(-c3ccc(F)cc3)nc2)c(=O)c1Br`, with “inactive”.
Consider `CCN(CC)c1ccccc1CNC(=O)c1cc(Cl)c(N)cc1OC`, for which the result was inactive.
`O=C(Nc1cccc(C(F)(F)F)c1)Nc1ccc(Cl)c(C(F)(F)F)c1`: the result was inactive.
For the compound `Cc1cc(F)ccc1-c1nc(NCCCN2CCCC2=O)nc2c1ccc(=O)n2-c1c(F)cccc1F`, the outcome was inactive.
Same read-out and setting: then `COc1ccc(N2CCN(CCCC/C=C/c3ccc(NC(=O)c4cc(Cl)cc(Cl)c4)cc3)CC2)c(OC)c1`, with “inactive”; and `Nc1cccc(CNCc2ccc(-c3cccc(-c4nc5ccc(C(F)(F)F)cc5[nH]4)c3)cc2)c1`, with “inactive”.
Same read-out and setting: then `CNCc1ccc2nc(-c3coc(Cc4cc(Cl)ccc4OCC(C)C)n3)[nH]c2c1`, with “inactive”; and `COc1ccc(-c2ccc(CNCc3ccccc3)cc2)cc1S(=O)(=O)NCCN1CCCC1`, with “inactive”; and `O=C(Nc1cccc(CN2CCCN(Cc3ccc(O)cc3)CC2)c1)c1cccc(F)c1`, with “inactive”.
As to `CCOc1cc(C(=O)NCCN2CCCCC2)ccc1-c1nc2ccc(Cl)cc2[nH]1`, the result was inactive.
In the case of `CCCCSc1nc2c(c(=O)n1Cc1ccco1)C1(CCCCC1)Cc1ccccc1-2`, the result was inactive.
The same measure, in the same setting: as for `CS(=O)(=O)N(c1ccccc1)c1cc(C(=O)N[C@@H](Cc2ccccc2)[C@H](O)CNC2CCCCC2)cc(N2CCCC2=O)c1`, the entry is “inactive”; as for `COc1ccc2ncc(F)c(CCN3C[C@@H]4CCC[C@]4(CNCc4ccc5c(n4)NC(=O)CS5)C3)c2n1`, “inactive”.
